The values below come from PubChem BioAssay AID720704 (The Scripps Research Institute Molecular Screening Center, 2013).

About 660 (0.18%) of roughly 370,000 compounds were called active. Cut-off read from the data, not from the text of the source: active = inhibition above about 11%; inactive = the rest. The sample as a whole holds a higher share of actives than the screen did.

The target of the experiment is 1-phosphatidylinositol 4,5-bisphosphate phosphodiesterase beta-3 (Homo sapiens) (UniProt Q01970). The experiment is described as follows: human PLC-beta3 inhibitors, primary screen, biochemical, fluorescence (AID 720704).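 Note: 0% = median of compound wells on plate and 100% = full blocker control.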 To be noted: Purified PLC-beta3, fluorogenic substrate, at 12.2 µM, active compounds read high.
1-phosphatidylinositol 4,5-bisphosphate phosphodiesterase beta-3 (Homo sapiens), sequence (Q01970 whole entry, looked up): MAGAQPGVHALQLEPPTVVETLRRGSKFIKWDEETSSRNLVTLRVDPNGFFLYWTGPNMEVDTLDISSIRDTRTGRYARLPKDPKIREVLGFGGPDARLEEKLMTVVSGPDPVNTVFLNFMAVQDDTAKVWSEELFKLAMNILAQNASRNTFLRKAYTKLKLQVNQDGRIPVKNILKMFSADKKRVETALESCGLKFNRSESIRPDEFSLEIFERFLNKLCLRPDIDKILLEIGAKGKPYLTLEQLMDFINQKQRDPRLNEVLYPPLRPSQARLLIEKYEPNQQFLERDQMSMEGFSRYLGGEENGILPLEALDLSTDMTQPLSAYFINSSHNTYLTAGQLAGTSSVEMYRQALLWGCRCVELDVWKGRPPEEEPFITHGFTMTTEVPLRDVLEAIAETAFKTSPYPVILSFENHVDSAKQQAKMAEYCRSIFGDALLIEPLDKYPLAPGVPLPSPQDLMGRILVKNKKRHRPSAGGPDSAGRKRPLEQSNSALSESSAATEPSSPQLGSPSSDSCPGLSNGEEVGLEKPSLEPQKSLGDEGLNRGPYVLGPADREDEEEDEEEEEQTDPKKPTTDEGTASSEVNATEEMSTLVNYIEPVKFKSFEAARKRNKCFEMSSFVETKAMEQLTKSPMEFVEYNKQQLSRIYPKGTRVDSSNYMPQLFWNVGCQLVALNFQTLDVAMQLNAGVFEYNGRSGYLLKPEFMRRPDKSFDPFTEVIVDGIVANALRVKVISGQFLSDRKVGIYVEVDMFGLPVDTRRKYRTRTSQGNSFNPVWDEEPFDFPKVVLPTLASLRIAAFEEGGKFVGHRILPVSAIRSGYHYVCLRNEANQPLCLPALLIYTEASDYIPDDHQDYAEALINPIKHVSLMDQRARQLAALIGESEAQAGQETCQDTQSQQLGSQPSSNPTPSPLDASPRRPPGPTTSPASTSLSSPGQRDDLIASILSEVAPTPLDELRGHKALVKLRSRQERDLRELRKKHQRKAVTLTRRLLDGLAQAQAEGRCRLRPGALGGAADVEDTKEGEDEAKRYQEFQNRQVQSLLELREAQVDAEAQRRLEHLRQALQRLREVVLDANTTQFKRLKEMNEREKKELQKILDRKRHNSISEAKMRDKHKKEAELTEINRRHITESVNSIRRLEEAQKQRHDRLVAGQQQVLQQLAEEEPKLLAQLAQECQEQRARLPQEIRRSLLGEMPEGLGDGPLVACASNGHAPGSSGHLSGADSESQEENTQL
Take `Cc1cc(C(=O)OC(C)C(=O)Nc2cccc(S(=O)(=O)N3CCOCC3)c2)c(C)o1` (configuration not stated): the inhibition is 2.02% (inactive).
To `O=C(NC1CC1)C1CCCN(C(=O)NC2CCCCC2)C1` (configuration not stated) belongs -7.45% (inactive); to `CC(=O)c1c(C)[nH]c(C(=O)N2CCN(S(=O)(=O)c3ccc(F)c(F)c3)CC2)c1C`, -2.62% (inactive); to `O=C1NCC(Nc2ccccc2)C(=O)N1` (configuration not stated), 1.2% (inactive).
Turning to `COc1ccccc1Nc1nc(N)nc(CSC(=S)N2CCOCC2)n1`, the inhibition was -5.33% (inactive).
For `CCOc1ccc(S(=O)(=O)Nc2ccncc2)c(C)c1C`, the inhibition is 1.51% (inactive).
To `Cc1cc2c(cc1C)NC(c1ccccn1)C1=C(CC(C)(C)CC1=O)N2` (configuration not stated) belongs -15% (inactive); to `Cc1c(C)c2ccc(OCC(=O)N3CCN(c4cccc(Cl)c4)CC3)cc2oc1=O`, -8.02% (inactive); to `Cc1cc(NC(=O)COC(=O)c2ccc(F)c(S(=O)(=O)N3CCOCC3)c2)no1`, 11.6% (active).
To `CCOC(=O)/C=C/CN(C(=O)OC(C)(C)C)S(=O)(=O)N1CC=CC1` belongs 5.79% (inactive); to `COc1ccc([N+](=O)[O-])cc1N(CC(O)Cn1nnc2ccccc21)S(=O)(=O)c1ccc(C)cc1` (configuration not stated), 11.5% (active).
In the case of `O=C(c1cc2sccc2n1Cc1ccc(F)cc1)N1CCc2ccccc21`, the inhibition was -17.1% (inactive).
To `NC(c1csc(NC(=O)Nc2ccccc2Oc2ccccc2)n1)c1ccccc1Cl` (configuration not stated) belongs -2.19% (inactive).
To `COc1ccc(NC(=O)CCC(=O)N2CCN(S(=O)(=O)c3ccc(C)cc3)CC2)c(OC)c1` belongs -5.05% (inactive); to `CCOc1ccccc1NC(=O)c1cccnc1`, 12.6% (active); to `NC(=O)c1nnsc1-c1ccc(-c2snnc2C(N)=O)cc1`, -6.22% (inactive).
To `O=C(NCc1ccccc1)c1onc(CSc2nc3ccccc3[nH]2)c1C(=O)NCc1ccccc1` belongs 8.62% (inactive); to `C=CCN1[C@H](CC(C)C)COc2cccc(N3CCCC3)c2S1(=O)=O`, -10.8% (inactive); to `Cc1cccc([C@H]2[C@@H]3C=CC[C@@H](C)[C@@H]3C(=O)N2Cc2ccccc2)c1`, -3.88% (inactive).
Regarding `CCCc1nc2ccccc2n1C(C)C(=O)NC(C)(C)C` (configuration not stated), the inhibition was 1.17% (inactive).
To `Cn1ncc2c(NNC(=O)Cc3cccc4ccccc34)ncnc21` belongs 1.27% (inactive); to `Cc1ccc(C2CC(c3cccc(NS(C)(=O)=O)c3)=NN2S(C)(=O)=O)cc1` (configuration not stated), 0.24% (inactive); to `O=C(C[C@H]1C(=O)N(c2ccc(F)c(F)c2)C[C@@H]1Cc1ccccc1)Nc1ccccc1`, 12.1% (active).
To `Oc1oc(-c2ccccc2Br)nc1/C=N/c1ccccn1` belongs -19.8% (inactive).
To `O=[N+]([O-])c1cc([N+](=O)[O-])c2cccnc2c1O` belongs -4.85% (inactive); to `Cc1cc(Cl)ccc1OCCCC(=O)Nc1cccc(-n2cnnn2)c1`, -7.06% (inactive); to `COc1ccc(Br)cc1CN(C)C(=O)C1CC(=O)N(C2CCCC2)C1` (configuration not stated), -3.09% (inactive).
In the case of `CN(C(=O)c1cccc(NC(=O)Cc2cccc([N+](=O)[O-])c2)c1)C1CCCCC1`, the inhibition was 11.2% (active).
To `COc1ccc(OC)c(NC(=O)CSc2nc3cccnc3n2C)c1` belongs 6.47% (inactive); to `O=C(c1ccc(F)cc1)N1CCCC(C(=O)N2CCCCC2)C1` (configuration not stated), -6.9% (inactive); to `Cc1ccc(C)c(NC(=O)C2CCCN2C(=O)OC(C)(C)C)c1` (configuration not stated), 5.04% (inactive).
To `CCOc1ccc(OCC)c(NC(=O)CSc2nnc(Cn3cnc4ccccc43)n2C)c1` belongs 12.1% (active).
To `CCNC(=S)N1CCC(c2nc3cc(C)c(C)cc3[nH]2)CC1` belongs 0.08% (inactive); to `Cc1ccc(-c2nc(CS(=O)(=O)CC(=O)NCc3ccc4c(c3)OCO4)c(C)o2)cc1`, -6.63% (inactive); to `COC(=O)CN1C(=O)C(O)=C(C(C)=O)C1c1ccc([N+](=O)[O-])cc1` (configuration not stated), 13.8% (active).
Turning to `CC(N=Cc1nc(-c2ccccc2)oc1O)c1ccccc1` (configuration not stated), the inhibition was 15.1% (active).
To `O=C(COC(=O)c1ccc(F)c(S(=O)(=O)N2CCOCC2)c1)NCc1ccc2c(c1)OCO2` belongs -5.58% (inactive); to `CC(=O)n1cc([C@H]2C=C(C(=O)N3CCOCC3)O[C@@H](OCc3ccc(CO)cc3)C2)c2ccccc21`, -5.02% (inactive).
To `CCN1CN(Cc2ccccc2)CNC1=S` belongs 6.18% (inactive); to `CSCCC(NC(=O)c1cc([N+](=O)[O-])cc([N+](=O)[O-])c1)c1nc2ccccc2[nH]1` (configuration not stated), -1.97% (inactive).
On to `Cc1ccc2nc(-c3ccc(SCC(=O)Nc4cc(C)on4)nc3)[nH]c2c1`, for which the inhibition is -55.5% (inactive).
For the molecule `O=C(CN(CC1CCCO1)C(=O)CNS(=O)(=O)c1ccc(F)cc1)NCc1ccco1` (configuration not stated), the inhibition was 1.51% (inactive).
In the case of `O=C(Nc1c(C(=O)N2CCCCC2)cnn1-c1ccccc1)c1ccco1`, the inhibition is 2.51% (inactive).
To `CN(C(=O)c1cccc(NC(=O)Cc2ccc([N+](=O)[O-])cc2)c1)C1CCC1` belongs 1.28% (inactive); to `O=C(c1ccc2c(c1)OCO2)N1CCNc2ccccc2C1`, 12.9% (active).
For the molecule `CC1CCN(S(=O)(=O)c2ccc(S(=O)(=O)NCc3cccnc3)cc2)CC1`, the inhibition was -6.19% (inactive).
For `O=c1ccc2c(-c3ccccc3S(=O)(=O)O)c3ccc(O)c(O)c3oc-2c1O`, the inhibition was 11.7% (active).
To `O=C(COC(=O)c1ncc(Cl)c(Cl)c1Cl)NNC(=O)c1ccccc1` belongs -12.2% (inactive); to `Cc1nc(Nc2ccccc2C)c2cnn(C)c2n1`, 13.1% (active); to `C=CC[C@@H](CC(=O)N[C@@H](CO)Cc1ccccc1)C(=O)N[C@H](COC(=O)[C@H](CC=C)CC(=O)OC(C)(C)C)Cc1ccccc1`, 2.78% (inactive).
To `COc1cc(OC)c(-n2cc(-c3ccc(Cl)cc3)[nH]c2=O)cc1Cl` belongs 1.76% (inactive); to `C=CC[C@@H](CC(=O)NCCO)C(=O)N[C@H](C)COC(=O)[C@@H](CC=C)CC(=O)OC(C)(C)C`, 12.3% (active); to `CCO[C@@H]1OC(C(=O)NC2CC2)=C[C@H](C)[C@H]1CCCO`, 1.08% (inactive).
To `CC(=O)O[C@]1(C(C)=O)CC[C@H]2[C@@H]3C=C(C)C4=CC(=O)CC[C@]4(C)[C@H]3CC[C@@]21C` belongs -0.43% (inactive); to `O=C(Nc1cccc2ccccc12)c1[nH]c(-c2ccccc2)c2c1C(=O)N(C1CC1)C2=O`, -1.92% (inactive).
As to `Cc1ccsc1C(=O)N[C@@H](C)c1nnc2ccccn12`, the inhibition was -1.93% (inactive).
Consider `CC1CCN(S(=O)(=O)c2ccc(S(=O)(=O)NCc3ccco3)cc2)CC1`, for which the inhibition is 10.8% (active).
With `CC(=O)C1=C(O)C(=O)N(c2ccc(Br)cc2)C1c1ccc([N+](=O)[O-])cc1` (configuration not stated), the inhibition was -6.85% (inactive).
For `Cc1ccc(C)c(N(CC(=O)NCc2ccco2)C(=O)CCC(=O)Nc2ccccn2)c1`, the inhibition was -1.21% (inactive).
Consider `CC(=O)C1=C(O)C(=O)N(c2cccnc2)C1c1ccc([N+](=O)[O-])cc1` (configuration not stated), for which the inhibition was 4.27% (inactive).
To `COc1ccc(CC(NC(C)=O)C(=O)NC2CCN(C(=O)c3ccc(OC)c(OC)c3)CC2)cc1OC` (configuration not stated) belongs 2.51% (inactive); to `O=C(CSc1nc2ccccc2o1)N1c2ccccc2Sc2ccc(Cl)cc21`, -0.49% (inactive); to `Cc1ccc(/C=C/C(=O)O)cc1S(=O)(=O)N1CCC(Cc2ccccc2)CC1`, -3.09% (inactive).
To `O=C(C1CCCO1)N1CCN(C(=S)NC2CC2)CC1` (configuration not stated) belongs -1.16% (inactive); to `Cc1cc(NS(=O)(=O)c2ccc(NC(=O)CSc3nnc(SCc4ccc(F)cc4)s3)cc2)nc(C)n1`, -3.29% (inactive).
Turning to `CCCNC(=O)NC(=O)COC(=O)CC(NC(N)=O)c1ccc(Cl)cc1` (configuration not stated), the inhibition was 0.66% (inactive).
As for `CC(=O)N1c2ccc(S(=O)(=O)N3CCCC(C(=O)NCc4ccc(Cl)cc4)C3)cc2CC1C` (configuration not stated), the inhibition was -2.78% (inactive).
For the molecule `COc1ccccc1/C=N\Nc1cc(C)nc(-n2nc(C)cc2C)n1`, the inhibition is 11.2% (active).
With `Cc1nc2ccccc2nc1CC(O)(c1ccccc1)c1ccccc1`, the inhibition was 11.5% (active).
To `Cc1nnc(SCc2nc3ccccc3nc2C)s1` belongs 2.42% (inactive).
Consider `CC(C)(C)OC(=O)Nc1ccc([C@@H](NC(=O)OC(C)(C)C)C(=O)OC(C)(C)C)cc1`, for which the inhibition was 6.19% (inactive).
Take `Cc1cccc(C)c1NC(=O)C1CCCN1C(=O)OC(C)(C)C` (configuration not stated): the inhibition is 0.37% (inactive).
To `Cc1cc(NC(=O)c2ccc(F)cc2)ccc1NC(=O)c1ccco1` belongs 12.6% (active).
As to `Cc1ccc(C(=O)OCC(=O)Nc2ccc(Cl)cn2)cc1S(=O)(=O)N1CCOCC1`, the inhibition was -6.74% (inactive).
To `COC(=O)C1CC2=C(CC(C)(C)CC2=O)N(c2ccccc2)C1=O` (configuration not stated) belongs -3.14% (inactive); to `O=C1CCN(Cc2ccccc2)CCN1[C@H](CSc1ccccc1)c1ccccc1`, -6.78% (inactive).
As to `CCn1c(/C=C/Nc2ccccc2)[n+](CC)c2ccc(C(=O)OCC(F)(F)F)cc21`, the inhibition is 13.1% (active).
To `CCOC(=O)c1cnc(SCc2nc(N)nc(Nc3ccc(OC)cc3)n2)nc1N` belongs 0.61% (inactive); to `CCC1CCCCN1C(=O)CSc1nc(C)cc(C)n1` (configuration not stated), 19.7% (active); to `COc1ccc(C(=O)O)cc1S(=O)(=O)NCc1cccnc1`, -3.06% (inactive).
For the molecule `CCOC(=O)[C@H]1CCC[C@@H](NS(=O)(=O)c2ccc(NC(C)=O)cc2)C1`, the inhibition is -1.08% (inactive).
Regarding `C/C(CC(=O)Nc1cccc(C(F)(F)F)c1)=N\NC(=O)C(=O)NCC(C)C`, the inhibition is 2.01% (inactive).
To `CC1C(=O)Nc2ccccc2N1C(=O)c1c(F)cccc1F` (configuration not stated) belongs -2.5% (inactive).
Consider `CCCCNC(=O)C1CCCNC1=O` (configuration not stated), for which the inhibition is 1.97% (inactive).
To `NNC(=O)C1CC(O)CN1S(=O)(=O)c1ccc(Cl)cc1` (configuration not stated) belongs -6.44% (inactive); to `CCc1c(Nc2ccccc2Cl)nc(N)[nH]c1=O`, 1.61% (inactive).
`CC1(C)CN(CCc2ccccc2)C(=O)[C@H]1CC(=O)Nc1ccc(Br)cc1`: the inhibition is 1.65% (inactive).
On to `O=C(COc1ccc(Cl)cc1)N1CCN(c2cccc(C(F)(F)F)c2)CC1`, for which the inhibition was 13.8% (active).
To `CC(C)CCN(C(=O)c1csnn1)C(C(=O)NC1CCCC1)c1ccccc1` (configuration not stated) belongs -3.64% (inactive).
As to `CCN(CC(=O)Nc1ccc2c(c1)OCCO2)Cc1cc(=O)oc2cc(C)c(C)cc12`, the inhibition is -6.71% (inactive).
On to `Nn1c(SCC(=O)N2c3ccccc3Sc3ccccc32)nnc1-c1n[nH]c2c1CCC2`, for which the inhibition was -2.4% (inactive).
As to `OCC1OC(n2cnc3c(N4CCCC4)ncnc32)C(O)C1O` (configuration not stated), the inhibition was -4.64% (inactive).
